Experiments:
Assay in all cases: DAPPL (digital affinity profiling via proximity ligation, sequencing); 10 mM Tris-HCl pH 7.5, 50 mM NaCl, 1 mM DTT, 4% glycerol, room temperature, 30 min; GST-TFs on glutathione beads, 16-mer random dsDNA library, 0.1% formaldehyde crosslink after washing; high values mean tight binding
[1] = target: T1, FEV (Homo sapiens, UniProt Q99581 1-238); conditions: protein: recombinant; tags: N-terminal GST; dsDNA, one strand shown
T1 sequence: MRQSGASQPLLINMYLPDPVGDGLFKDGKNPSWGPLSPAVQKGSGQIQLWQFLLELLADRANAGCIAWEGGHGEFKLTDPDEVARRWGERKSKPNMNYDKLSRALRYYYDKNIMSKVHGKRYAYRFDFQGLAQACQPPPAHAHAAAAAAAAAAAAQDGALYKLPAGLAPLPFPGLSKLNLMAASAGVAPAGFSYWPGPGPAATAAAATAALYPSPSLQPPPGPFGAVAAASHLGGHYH
Method in brief: (§1)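 Yeast served to express human transcription factors as GST fusions, which were then captured on glutathione beads and labelled with DNA barcodes. Pooled with a tag-only sample, they were incubated with 200 nmole of a 16-mer random double-stranded DNA library for 30 min at room temperature in Tris/NaCl/DTT/glycerol buffer, washed, crosslinked with 0.1% formaldehyde, ligated by proximity, amplified by PCR and sequenced. Dividing each hexamer's read frequency for a factor by its frequency for the tag-only sample gives the binding signal.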

[2] = target: ETV5 (Homo sapiens, UniProt P41161 1-510); conditions: protein: recombinant; tags: N-terminal GST; dsDNA, one strand shown
ETV5, sequence (P41161 whole entry): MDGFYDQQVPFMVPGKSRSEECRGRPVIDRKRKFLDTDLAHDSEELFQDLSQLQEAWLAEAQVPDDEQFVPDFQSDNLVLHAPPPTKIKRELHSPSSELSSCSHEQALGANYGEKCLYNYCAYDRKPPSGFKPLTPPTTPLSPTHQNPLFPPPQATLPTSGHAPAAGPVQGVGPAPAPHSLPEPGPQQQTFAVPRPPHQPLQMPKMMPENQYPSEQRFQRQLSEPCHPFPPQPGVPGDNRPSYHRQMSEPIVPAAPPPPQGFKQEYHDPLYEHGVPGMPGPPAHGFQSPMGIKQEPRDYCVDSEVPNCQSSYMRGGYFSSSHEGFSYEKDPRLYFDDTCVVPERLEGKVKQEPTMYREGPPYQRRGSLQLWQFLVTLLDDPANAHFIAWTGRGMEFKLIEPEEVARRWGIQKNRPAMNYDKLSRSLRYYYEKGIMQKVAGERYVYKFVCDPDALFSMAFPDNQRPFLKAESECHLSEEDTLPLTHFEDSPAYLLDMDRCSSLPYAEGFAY
Method in brief: as §1

[3] = target: HSF1 (Homo sapiens, UniProt Q00613 1-529); conditions: protein: recombinant; tags: N-terminal GST; chain copies: 3; dsDNA, one strand shown
HSF1, sequence (Q00613 whole entry): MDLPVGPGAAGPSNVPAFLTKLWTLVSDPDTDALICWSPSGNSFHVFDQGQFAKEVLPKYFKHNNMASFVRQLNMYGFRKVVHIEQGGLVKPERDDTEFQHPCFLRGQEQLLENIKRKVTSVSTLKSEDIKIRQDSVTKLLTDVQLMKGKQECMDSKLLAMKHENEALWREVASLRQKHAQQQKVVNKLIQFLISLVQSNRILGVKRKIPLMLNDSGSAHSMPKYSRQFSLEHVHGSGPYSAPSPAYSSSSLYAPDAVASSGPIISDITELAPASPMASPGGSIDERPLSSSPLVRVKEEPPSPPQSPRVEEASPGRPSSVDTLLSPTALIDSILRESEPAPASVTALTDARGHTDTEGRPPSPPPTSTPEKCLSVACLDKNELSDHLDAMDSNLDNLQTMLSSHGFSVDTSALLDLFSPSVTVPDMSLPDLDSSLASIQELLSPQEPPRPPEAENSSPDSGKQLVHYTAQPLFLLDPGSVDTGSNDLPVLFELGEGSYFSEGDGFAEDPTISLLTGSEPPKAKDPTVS
Method in brief: as §1

[4] = target: T2, SPIC (Homo sapiens, UniProt Q8N5J4 1-248); conditions: protein: recombinant; tags: N-terminal GST; dsDNA, one strand shown
T2 sequence: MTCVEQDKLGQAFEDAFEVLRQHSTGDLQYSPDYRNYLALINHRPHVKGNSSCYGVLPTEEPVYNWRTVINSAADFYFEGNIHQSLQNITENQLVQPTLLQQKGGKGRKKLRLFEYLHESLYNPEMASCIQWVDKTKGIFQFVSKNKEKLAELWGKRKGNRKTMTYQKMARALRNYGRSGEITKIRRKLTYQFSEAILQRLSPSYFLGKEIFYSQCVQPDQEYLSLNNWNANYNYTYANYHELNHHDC
Method in brief: as §1

[5] = target: ELF4 (Homo sapiens, UniProt Q99607 1-663); conditions: protein: recombinant; tags: N-terminal GST; dsDNA, one strand shown
ELF4, sequence (Q99607 whole entry): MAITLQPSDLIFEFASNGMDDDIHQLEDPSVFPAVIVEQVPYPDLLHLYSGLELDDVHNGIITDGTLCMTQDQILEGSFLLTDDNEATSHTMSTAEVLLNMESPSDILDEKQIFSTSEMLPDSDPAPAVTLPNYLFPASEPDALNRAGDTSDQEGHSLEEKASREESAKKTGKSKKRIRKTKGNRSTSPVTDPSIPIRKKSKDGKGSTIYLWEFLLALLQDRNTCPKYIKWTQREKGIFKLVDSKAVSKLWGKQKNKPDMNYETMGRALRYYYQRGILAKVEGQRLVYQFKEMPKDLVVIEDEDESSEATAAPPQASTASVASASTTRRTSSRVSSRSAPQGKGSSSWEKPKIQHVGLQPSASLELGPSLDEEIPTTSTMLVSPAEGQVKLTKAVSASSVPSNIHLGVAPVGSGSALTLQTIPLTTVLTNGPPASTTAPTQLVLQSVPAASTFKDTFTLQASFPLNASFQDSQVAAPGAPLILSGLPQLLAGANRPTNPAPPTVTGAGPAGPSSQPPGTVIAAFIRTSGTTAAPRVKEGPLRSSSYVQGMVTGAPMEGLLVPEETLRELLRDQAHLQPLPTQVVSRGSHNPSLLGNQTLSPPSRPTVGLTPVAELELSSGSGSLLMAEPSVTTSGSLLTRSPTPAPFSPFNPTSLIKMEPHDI
Method in brief: as §1

[6] = target: T3, ELK4 (Homo sapiens, UniProt P28324-2 1-405); conditions: protein: recombinant; tags: N-terminal GST; dsDNA, one strand shown
T3 sequence: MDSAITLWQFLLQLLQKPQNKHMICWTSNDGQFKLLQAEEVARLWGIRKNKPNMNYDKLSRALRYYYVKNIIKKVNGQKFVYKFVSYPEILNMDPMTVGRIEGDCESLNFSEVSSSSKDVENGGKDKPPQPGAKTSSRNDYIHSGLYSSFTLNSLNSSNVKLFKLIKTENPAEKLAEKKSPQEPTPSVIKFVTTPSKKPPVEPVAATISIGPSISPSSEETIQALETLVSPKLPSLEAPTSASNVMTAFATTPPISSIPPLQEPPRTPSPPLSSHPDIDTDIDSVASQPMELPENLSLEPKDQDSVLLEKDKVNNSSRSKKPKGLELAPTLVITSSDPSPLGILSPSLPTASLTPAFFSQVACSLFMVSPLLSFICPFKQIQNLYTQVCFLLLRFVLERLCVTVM
Method in brief: as §1

[7] = target: T4, ETV2 (Homo sapiens, UniProt O00321 1-342); conditions: protein: recombinant; tags: N-terminal GST; dsDNA, one strand shown
T4 sequence: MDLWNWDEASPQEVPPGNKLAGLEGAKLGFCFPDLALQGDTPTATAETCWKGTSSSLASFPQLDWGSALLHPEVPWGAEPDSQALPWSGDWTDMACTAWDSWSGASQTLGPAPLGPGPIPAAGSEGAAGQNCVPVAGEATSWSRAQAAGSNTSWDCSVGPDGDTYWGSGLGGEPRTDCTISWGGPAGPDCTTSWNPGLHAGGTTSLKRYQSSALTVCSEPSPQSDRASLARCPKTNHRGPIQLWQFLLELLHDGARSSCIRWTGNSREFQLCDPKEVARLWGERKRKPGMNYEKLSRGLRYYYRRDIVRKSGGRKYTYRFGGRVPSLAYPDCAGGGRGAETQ
Method in brief: as §1

[8] = target: T5, ELF3 (Homo sapiens, UniProt P78545 1-371); conditions: protein: recombinant; tags: N-terminal GST; dsDNA, one strand shown
T5 sequence: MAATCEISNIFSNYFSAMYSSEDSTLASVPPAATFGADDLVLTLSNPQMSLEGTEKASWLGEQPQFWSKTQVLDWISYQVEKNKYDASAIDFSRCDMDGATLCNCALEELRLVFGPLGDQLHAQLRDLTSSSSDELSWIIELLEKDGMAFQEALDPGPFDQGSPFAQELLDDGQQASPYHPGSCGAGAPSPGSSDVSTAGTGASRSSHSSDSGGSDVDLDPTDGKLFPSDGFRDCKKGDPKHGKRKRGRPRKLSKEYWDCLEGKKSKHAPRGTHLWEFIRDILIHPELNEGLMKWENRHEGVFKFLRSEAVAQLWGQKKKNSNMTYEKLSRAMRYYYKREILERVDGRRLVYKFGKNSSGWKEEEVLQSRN
Method in brief: as §1

[9] = target: CRX (Homo sapiens, UniProt O43186 1-299); conditions: protein: recombinant; tags: N-terminal GST; dsDNA, one strand shown
CRX, sequence (O43186 whole entry): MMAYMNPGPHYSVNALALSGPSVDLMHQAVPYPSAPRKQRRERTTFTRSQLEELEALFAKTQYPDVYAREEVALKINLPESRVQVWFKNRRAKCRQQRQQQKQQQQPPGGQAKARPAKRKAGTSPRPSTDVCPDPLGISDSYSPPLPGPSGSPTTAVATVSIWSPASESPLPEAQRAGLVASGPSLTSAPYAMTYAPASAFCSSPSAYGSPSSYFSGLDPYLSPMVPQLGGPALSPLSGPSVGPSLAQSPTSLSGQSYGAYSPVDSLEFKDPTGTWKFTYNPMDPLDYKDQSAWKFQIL
Method in brief: as §1

For AAGCAT, the binding signal [1] was 1.07 fold enrichment (6-mer frequency, TF over GST control), the binding signal [2] was 1.06 fold enrichment (6-mer frequency, TF over GST control) and the binding signal [3] was 1.15 fold enrichment (6-mer frequency, TF over GST control). The binding signal [4] was 1.06 fold enrichment (6-mer frequency, TF over GST control), the binding signal [5] was 1.13 fold enrichment (6-mer frequency, TF over GST control) and the binding signal [6] was 1.19 fold enrichment (6-mer frequency, TF over GST control). The binding signal [7] was 1.06 fold enrichment (6-mer frequency, TF over GST control), the binding signal [8] was 1.17 fold enrichment (6-mer frequency, TF over GST control) and the binding signal [9] was 1.14 fold enrichment (6-mer frequency, TF over GST control).

— PMC7862700, “An all-to-all approach to the identification of sequence-specific readers for epigenetic DNA modifications on cytosine”
